Results from the supplement of paper PMC8728848.
Only a selection was taken, and the strongest signals are over-represented in it overall.

How the values were obtained:
Experiment in all cases: glycan array binding signal (z-score within array); higher = stronger binding
Details in all cases: glycan notation: IUPAC condensed, linker removed
[1] = molecular target: Fuc(a1-2)Gal(b1-3)GlcNAc(b1-2)Man(a1-3)[Fuc(a1-2)Gal(b1-3)GlcNAc(b1-2)Man(a1-6)]Man(b1-4)GlcNAc(b1-4)GlcNAc
Outline: (§1)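 Arrays were curated from the Consortium for Functional Glycomics database, 3228 in total, and kept only where the protein sequence was available. Binding is expressed as a within-array Z-score. This score was averaged across arrays of the same protein sequence at different concentrations or buffers and across linkers, and negative values can be read as non-binding.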

[2] = molecular target: Fuc(a1-2)Gal(b1-4)GlcNAc(b1-2)Man(a1-3)[Fuc(a1-2)Gal(b1-4)GlcNAc(b1-2)Man(a1-6)]Man(b1-4)GlcNAc(b1-4)[Fuc(a1-6)]GlcNAc
Outline: as §1

[3] = molecular target: Fuc(a1-2)[Gal(a1-3)]Gal(b1-3)GlcNAc(b1-3)GalNAc
Outline: as §1

[4] = molecular target: Fuc(a1-2)[GalNAc(a1-3)]Gal(b1-4)GlcNAc
Outline: as §1

[5] = molecular target: Fuc(a1-2)[GalNAc(a1-3)]Gal(b1-4)GlcNAc(b1-2)Man(a1-3)[Fuc(a1-2)[GalNAc(a1-3)]Gal(b1-4)GlcNAc(b1-2)Man(a1-6)]Man(b1-4)GlcNAc(b1-4)[Fuc(a1-6)]GlcNAc
Outline: as §1

[6] = molecular target: Fuc(a1-2)[GalNAc(a1-3)]Gal(b1-4)[Fuc(a1-3)]GlcNAc(b1-3)GalNAc
Outline: as §1

[7] = molecular target: Fuc(a1-2)[GalNAc(b1-3)]Gal
Outline: as §1

[8] = molecular target: Fuc(a1-3)[Gal(b1-4)]GlcNAc(b1-2)Man(a1-3)[Fuc(a1-3)[Gal(b1-4)]GlcNAc(b1-2)Man(a1-6)]Man(b1-4)GlcNAc(b1-4)GlcNAc
Outline: as §1

[9] = molecular target: Gal(a1-3)Gal(b1-4)GlcNAc(b1-2)Man(a1-3)[Gal(a1-3)Gal(b1-4)GlcNAc(b1-2)Man(a1-6)]Man(b1-4)GlcNAc(b1-4)GlcNAc
Outline: as §1

[10] = molecular target: Gal(a1-3)Gal(b1-4)GlcNAc(b1-6)GalNAc
Outline: as §1

Gal(a1-3)GalNAc = molecular target: Gal(a1-3)GalNAc
Outline: as §1

Gal(a1-4)Gal(b1-4)GlcNAc = molecular target: Gal(a1-4)Gal(b1-4)GlcNAc
Outline: as §1

Gal(b1-3)GlcNAc = molecular target: Gal(b1-3)GlcNAc
Outline: as §1

[11] = molecular target: Gal(b1-3)GlcNAc(b1-2)[Gal(b1-3)GlcNAc(b1-6)]Man(a1-6)[Gal(b1-3)GlcNAc(b1-2)Man(a1-3)]Man(b1-4)GlcNAc(b1-4)GlcNAc
Outline: as §1

[12] = molecular target: Gal(b1-3)GlcNAc(b1-6)[Gal(b1-3)]GalNAc
Outline: as §1

[13] = molecular target: Gal(b1-3)[Fuc(a1-4)]GlcNAc(b1-2)Man(a1-3)[Gal(b1-3)[Fuc(a1-4)]GlcNAc(b1-2)Man(a1-6)]Man(b1-4)GlcNAc(b1-4)[Fuc(a1-6)]GlcNAc
Outline: as §1

[14] = molecular target: Gal(b1-3)[Neu5Ac(a2-6)]GlcNAc(b1-4)Gal(b1-4)Glc
Outline: as §1

Gal(b1-4)Gal = molecular target: Gal(b1-4)Gal
Outline: as §1

[15] = molecular target: Gal(b1-4)GlcNAc(a1-6)Gal(b1-4)GlcNAc
Outline: as §1

[16] = molecular target: Gal(b1-4)GlcNAc(b1-2)Man(a1-3)Man(b1-4)GlcNAc(b1-4)GlcNAc
Outline: as §1

[17] = molecular target: Gal(b1-4)GlcNAc(b1-2)Man(a1-3)[Gal(b1-4)GlcNAc(b1-2)Man(a1-6)][Gal(b1-4)GlcNAc(b1-4)]Man(b1-4)GlcNAc(b1-4)[Fuc(a1-6)]GlcNAc
Outline: as §1

[18] = molecular target: Gal(b1-4)GlcNAc(b1-2)[Gal(b1-4)GlcNAc(b1-6)]Man(a1-6)[GlcNAc(b1-4)][Gal(b1-4)GlcNAc(b1-2)Man(a1-3)]Man(b1-4)GlcNAc(b1-4)GlcNAc
Outline: as §1

[19] = molecular target: Gal(b1-4)GlcNAc(b1-3)Gal(b1-4)GlcNAc(b1-2)[Gal(b1-4)GlcNAc(b1-3)Gal(b1-4)GlcNAc(b1-6)]Man(a1-6)[Gal(b1-4)GlcNAc(b1-3)Gal(b1-4)GlcNAc(b1-2)Man(a1-3)]Man(b1-4)GlcNAc(b1-4)GlcNAc
Outline: as §1

[20] = molecular target: Gal(b1-4)GlcNAc(b1-3)Gal(b1-4)GlcNAc(b1-2)[Gal(b1-4)GlcNAc(b1-3)Gal(b1-4)GlcNAc(b1-6)]Man(a1-6)[Gal(b1-4)GlcNAc(b1-3)Gal(b1-4)GlcNAc(b1-2)Man(a1-3)]Man(b1-4)GlcNAc(b1-4)[Fuc(a1-6)]GlcNAc
Outline: as §1

[21] = molecular target: Gal(b1-4)GlcNAc(b1-3)Gal(b1-4)GlcNAc(b1-3)Gal(b1-4)GlcNAc(b1-2)Man(a1-3)[Gal(b1-4)GlcNAc(b1-3)Gal(b1-4)GlcNAc(b1-3)Gal(b1-4)GlcNAc(b1-2)Man(a1-6)]Man(b1-4)GlcNAc(b1-4)[Fuc(a1-6)]GlcNAc
Outline: as §1

[22] = molecular target: Gal(b1-4)GlcNAc(b1-3)Gal(b1-4)GlcNAc(b1-3)Gal(b1-4)GlcNAc(b1-3)Gal(b1-4)GlcNAc(b1-2)Man(a1-3)[Gal(b1-4)GlcNAc(b1-3)Gal(b1-4)GlcNAc(b1-3)Gal(b1-4)GlcNAc(b1-3)Gal(b1-4)GlcNAc(b1-2)Man(a1-6)]Man(b1-4)GlcNAc(b1-4)GlcNAc
Outline: as §1

[23] = molecular target: Gal(b1-4)GlcNAc(b1-3)Gal(b1-4)GlcNAc(b1-3)Gal(b1-4)GlcNAc(b1-3)Gal(b1-4)GlcNAc(b1-3)Gal(b1-4)GlcNAc(b1-2)Man(a1-3)[Gal(b1-4)GlcNAc(b1-3)Gal(b1-4)GlcNAc(b1-3)Gal(b1-4)GlcNAc(b1-3)Gal(b1-4)GlcNAc(b1-3)Gal(b1-4)GlcNAc(b1-2)Man(a1-6)]Man(b1-4)GlcNAc(b1-4)GlcNAc
Outline: as §1

[24] = molecular target: Gal(b1-4)GlcNAc(b1-3)Gal(b1-4)GlcNAc(b1-3)Gal(b1-4)GlcNAc(b1-3)Gal(b1-4)GlcNAc(b1-3)Gal(b1-4)GlcNAc(b1-2)Man(a1-3)[Gal(b1-4)GlcNAc(b1-3)Gal(b1-4)GlcNAc(b1-3)Gal(b1-4)GlcNAc(b1-3)Gal(b1-4)GlcNAc(b1-3)Gal(b1-4)GlcNAc(b1-2)Man(a1-6)]Man(b1-4)GlcNAc(b1-4)[Fuc(a1-6)]GlcNAc
Outline: as §1

[25] = molecular target: Gal(b1-4)GlcNAc(b1-3)Gal(b1-4)GlcNAc(b1-6)[Gal(b1-3)]GalNAc
Outline: as §1

[26] = molecular target: Gal(b1-4)GlcNAc(b1-6)[Gal(b1-3)]GalNAc
Outline: as §1

B1: SspB A3vp1 (Streptococcus gordonii), Q54186 (protein)
chain: MTNEADYQAKLAAYQTELARVQKANADAKATYEKAVEDNKAKNAAIKAENEEIKQRNAVAKTDYEAKLAKYEADLAKYKKEFAAYTAALAEAESKKKQDGYLSEPRSQSLNFKSEPNAIRTIDSSVHQYGQQELDALVKSWGISPTNPDRKKSRAYSYFNAINSNNTYAKLVLEKDKPVDVTYTGLKNSSFNGKKISKVVYTYTLKETGFNDGTKMTMFASSDPTVTAWYNDYFTSTNINVKVKFYDEEGQLMNLTGGLVNFSSLNRGNGSGAIDKDAIESVRNFNGRYIPISGSSIKIHENNSAYADSSNAEKSLGARWNTSEWDTTSSPNNWYGAIVGEITQSEISFNMASSKSGNIWFAFNSNINAIGVPTKPVAPTAPTQPMYETEKPLEPAPVAPSYENEPTPPVKTPDQPEPSKPAAALEHHHHHH
Q: What does the source list for B1?
A: glycan array binding signal (z-score) [1]: 6.26; glycan array binding signal (z-score) [2]: -0.372; glycan array binding signal (z-score) [3]: 0.099; glycan array binding signal (z-score) [4]: -0.651; glycan array binding signal (z-score) [5]: 0.127; glycan array binding signal (z-score) [6]: 3.5; glycan array binding signal (z-score) [7]: -1.11; glycan array binding signal (z-score) [8]: 0.062; glycan array binding signal (z-score) [9]: 1.84; glycan array binding signal (z-score) [10]: -0.506; glycan array binding signal (z-score) (Gal(a1-3)GalNAc): -0.575; glycan array binding signal (z-score) (Gal(a1-4)Gal(b1-4)GlcNAc): 0.692; glycan array binding signal (z-score) (Gal(b1-3)GlcNAc): -0.432; glycan array binding signal (z-score) [11]: 1.46; glycan array binding signal (z-score) [12]: 0.011; glycan array binding signal (z-score) [13]: 0.75; glycan array binding signal (z-score) [14]: -0.063; glycan array binding signal (z-score) (Gal(b1-4)Gal): -0.088; glycan array binding signal (z-score) [15]: -0.728; glycan array binding signal (z-score) [16]: -0.334; glycan array binding signal (z-score) [17]: 3.03; glycan array binding signal (z-score) [18]: 0.194; glycan array binding signal (z-score) [19]: 3.16; glycan array binding signal (z-score) [20]: 3.01; glycan array binding signal (z-score) [21]: 3.73; glycan array binding signal (z-score) [22]: 3.61; glycan array binding signal (z-score) [23]: 3.36; glycan array binding signal (z-score) [24]: 3.38; glycan array binding signal (z-score) [25]: 2.1; glycan array binding signal (z-score) [26]: 0.609
